{
  "source": "PubChem BioAssay",
  "data": [
    {"tested_on": "Human papillomavirus type 1a E7 protein (residues 1-88)", "assay": "HPV1a E7 small-molecule binders, primary screen, biochemical, small-molecule microarray, residues 1-88, 635 nm (AID 1129)", "conditions": "small-molecule microarray binding, fluorescence 635 nm; higher = more signal", "values": [
      {"compound": "COC(=O)[C@@]1(Cc2ccc(OC)cc2)[C@H]2c3cc(C(=O)N4CCCC4)n(Cc4nc5ccccc5[nH]4)c3C[C@H]2CN1C(=O)c1ccccc1", "composite z-score": 1.24},
      {"compound": "COc1ccc(NC(=O)O[C@H]2[C@H](OC(=O)c3cc4ccccc4[nH]3)[C@@H](OC(=O)c3cc4ccccc4[nH]3)[C@@H](OC)O[C@@H]2CO)cc1", "composite z-score": 0.359},
      {"compound": "C=C(CCCC)C(=O)CC[C@@H](OC(C)=O)c1ccc(CO)o1", "composite z-score": -0.261},
      {"compound": "O=C1[C@H]2C=C(I)[C@H](C[C@@H]2OCCCCO)[C@@]12CO2", "composite z-score": 0.0789},
      {"compound": "COCCCNC(=O)[C@@]1(Cc2ccccc2)N=C(c2ccc(OCCCO)cc2)O[C@H]1c1ccccc1CN=[N+]=[N-]", "composite z-score": 1.17},
      {"compound": "CN(C)CCCCCCNC(=O)[C@@H]1C[C@@H]2C(=O)N3CCC[C@H]3C(=O)N2[C@@H]1c1ccc(O)cc1", "composite z-score": 1.11},
      {"compound": "COc1ccc([C@H]2C[C@H]3C(Br)=C[C@@]2(CO)C(=O)[C@]32CO2)cc1", "composite z-score": -0.99},
      {"compound": "C=CCNC(=O)[C@@H]1[C@H]2C(=O)O[C@H](c3ccccc3)[C@H](c3ccccc3)N2[C@H](c2ccc(OCCO)cc2)[C@@]12C(=O)N(C(=O)OCCOC)c1ccc(C#CCNC(N)=O)cc12", "composite z-score": 1.17},
      {"compound": "CS(=O)(=O)CCOC(=O)C1=CC(CCCO)=CC(c2ccc(CN3CCCC3)cc2)N(Cc2cccc(OC(F)(F)F)c2)C=C1C(=O)OCCS(C)(=O)=O", "note": "(stereo unspecified)", "composite z-score": 1.09},
      {"compound": "COCCOC(=O)N1C(=O)[C@@]2(c3cc(C#CC4(O)CCCCCC4)ccc31)[C@H](C(=O)Nc1nc3ccccc3s1)[C@H]1C(=O)O[C@H](c3ccccc3)[C@H](c3ccccc3)N1[C@@H]2c1ccc(OCCO)cc1", "composite z-score": 1.16},
      {"compound": "[N-]=[N+]=Nc1ccccc1C[C@]1(C(=O)NCC(O)CO)N=C(c2ccc(OCCCO)cc2)O[C@H]1c1ccccc1", "note": "(stereo partly specified)", "composite z-score": 1.03},
      {"compound": "[N-]=[N+]=NCc1ccccc1C[C@@]1(C(=O)NCC(O)CO)N=C(c2ccc(OCCCO)cc2)O[C@@H]1c1ccccc1", "note": "(stereo partly specified)", "composite z-score": 0.0034},
      {"compound": "C=CCN1C(=O)[C@]2(O[C@H](CCO)[C@@H]([Si](C)(C)c3ccc(OC)cc3)[C@@H]2C)c2cc(N(C=O)c3ccccc3)ccc21", "composite z-score": 0.823},
      {"compound": "Cc1ccc(S(=O)(=O)N2C[C@@H](C(=O)O)[C@H](Sc3ccccc3)C[C@H]2c2ccccc2)cc1", "composite z-score": 1.23},
      {"compound": "COC(=O)[C@]1(Cc2ccccc2)N=C(c2ccc(OCCCO)cc2)O[C@@H]1c1ccccc1N=[N+]=[N-]", "composite z-score": 1.2},
      {"compound": "C=CC[C@]1(C(N)=O)N=C(c2ccc(OCCCO)cc2)O[C@H]1c1ccccc1", "composite z-score": 1.08},
      {"compound": "[N-]=[N+]=Nc1ccccc1[C@H]1OC(c2ccc(OCCCO)cc2)=N[C@@]1(Cc1ccccc1)C(=O)N1CCOCC1", "composite z-score": 1.21},
      {"compound": "O=C1NC(=O)C2C1C=CC(C(O)c1ccc(-c3ccccc3)s1)N2Nc1ccc(Cl)cc1Cl", "note": "(stereo unspecified)", "composite z-score": 1.11},
      {"compound": "NCCCCCNC(=O)[C@H]1C[C@H]2C(=O)N3CCC[C@H]3C(=O)N2[C@H]1c1ccc(O)cc1", "composite z-score": 1.15},
      {"compound": "CC(=O)n1cc(C(O)C2C=CC3C(=O)NC(=O)C3N2Nc2ccccn2)c2ccccc21", "note": "(stereo unspecified)", "composite z-score": 0.355},
      {"compound": "CO[C@H]1O[C@H](CO)[C@@H](OC(=O)Nc2cccc(F)c2)[C@H](OC(=O)Nc2ccccc2)[C@H]1OC(=O)Nc1ccccc1", "composite z-score": 1.29},
      {"compound": "CO[C@H]1O[C@H](CO)[C@@H](OC(=O)Nc2ccccc2-c2ccccc2)[C@H](OC(=O)Nc2ccccc2-c2ccccc2)[C@@H]1OC(=O)Nc1ccccc1-c1ccccc1", "composite z-score": 1.23},
      {"compound": "O=C(NCc1ccccc1)[C@@H]1c2ccccc2C(=O)N(C2Cc3ccccc3C2)[C@H]1c1ccc(CO)cc1", "composite z-score": 1.17},
      {"compound": "O=C1C2C=CC(C(O)c3ccc(-c4ccccc4)s3)N(Nc3ccccc3)C2C(=O)N1c1ccccc1", "note": "(stereo unspecified)", "composite z-score": 1.25},
      {"compound": "Cc1c(NC(=O)/C(C#N)=C/c2cccc([N+](=O)[O-])c2)c(=O)n(-c2ccccc2)n1C", "composite z-score": 1.02},
      {"compound": "O=C1C2C=CC(C(O)c3c(F)cccc3Cl)N(Nc3ccccc3F)C2C(=O)N1c1ccccc1", "note": "(stereo unspecified)", "composite z-score": 1.23},
      {"compound": "NCCCCCCNC(=O)[C@H]1C[C@H]2C(=O)N[C@@H](Cc3ccccc3)C(=O)N2[C@H]1c1cccc(OCCO)c1", "composite z-score": 0.248},
      {"compound": "CN(C)CCCC[C@@H]1NC(=O)[C@H]2C[C@@H](C(=O)NCCCCCN)[C@@H](c3cccc(OCCO)c3)N2C1=O", "composite z-score": 1.12},
      {"compound": "O=C(NCCN1CCOCC1)[C@@H]1c2ccccc2C(=O)N(Cc2cc(C(F)(F)F)cc(C(F)(F)F)c2)[C@H]1c1ccc(CO)cc1", "composite z-score": -0.137},
      {"compound": "COc1ccc([Si](C)(C)[C@@H]2[C@@H](CC(=O)N3Cc4ccccc4C[C@H]3CO)O[C@]3(C(=O)N(Cc4cccc(N5CCC5=O)c4)c4ccccc43)[C@H]2C)cc1", "composite z-score": 1.12},
      {"compound": "CN1C(=O)C2C=CC(C(O)c3c(F)cccc3Cl)N(NC(=O)OC(C)(C)C)C2C1=O", "note": "(stereo unspecified)", "composite z-score": 1.09},
      {"compound": "O=C1OCCC/C=C\\[C@H]2OC34C=CCN(c5ccc6ccccc6c5)C(=O)[C@H]3N(CCCCCO)C(=O)[C@@H]4C12", "note": "(stereo partly specified)", "composite z-score": -1.62},
      {"compound": "COc1ccc([Si](C)(C)[C@H]2[C@H](CC(=O)N3CCC[C@H]3CO)O[C@@]3(C(=O)N(Cc4cccc(N5CCOC5=O)c4)c4ccccc43)[C@@H]2C)cc1", "composite z-score": 0.883},
      {"compound": "COCC(=C=CC[C@H](O)c1cccc(OCCO)c1)CCO", "composite z-score": 0.0665},
      {"compound": "C=CCC(OC(C)=O)[C@@H]1[C@@H](N(Cc2ccc(-c3cccc(C(F)(F)F)c3)o2)C(=O)c2cccc3ccccc23)c2cc(OCCCO)ccc2N1C(=O)Cc1ccc2ccccc2c1", "note": "(stereo partly specified)", "composite z-score": -0.688},
      {"compound": "COCCOC(=O)N1C(=O)[C@@]2(c3ccccc31)[C@H](C(=O)N1CCCCCCC1)[C@H]1C(=O)O[C@H](c3ccccc3)[C@H](c3ccccc3)N1[C@@H]2c1ccc(OCCO)cc1", "composite z-score": 1.35}
    ]}
  ]
}
